Values joined by “and” are separate entries in the source; they are usually repeats but may differ in a detail not shown here. Equal entries are not always repeated. Results filed as inconclusive are left out. Active and inactive are the calls of the source. Calls follow the shape of the dose curve; as a rule, active = well fitted activation curve with a large enough effect; inconclusive = small, poorly fitted or top-dose-only effect; inactive = flat fitted curve, though single readings scatter.

This experiment in a line: qHTS assay for environmental chemicals that activate the Aryl hydrocarbon Receptor (AhR) signaling pathway (AID 651777). Also: % of control where 0% means no effect; nearly all actives have a fitted effect of over 15% in size. The note with it: 1A2-DRE human hepatoma cells, luciferase, 24 h; hits give high values. From the text:
National Center for Advancing Translational Sciences [NCATS]
NIH Chemical Genomics Center [NCGC]
U.S. Environmental Protection Agency [EPA]
National Institutes of Environmental Health Sciences [NIEHS]
National Toxicology Program [NTP]
The Aryl hydrocarbon Receptor (AhR) plays a critical role in the development of cancer or neoplasm and its formation is most likely due to genetic mutations and the influence of environment. Exposure to environmental pollutants such as polycyclic aromatic hydrocarbons (PAH), their halogenated derivatives and heterocyclic amines causes the induction of phase I and II enzymes. The transcriptional activation of CYP1A2 is directly regulated by AhR.
A cell based assay (1A2-DRE cells, developed by Puracyp, Inc., CA) was used to assess the activation of AhR. Human hepatoma cells were stably transfected with the dioxin response element (DRE) and CYP1A2 promoter fused to a luciferase gene. Increased luciferase activity can be used to identify the compounds that cause the induction of CYP1A2 and AhR activation.
1,200 cells in 5 uL/well were dispensed into white wall/solid bottom 1536-well plates using a Multidrop Combi (Thermo Scientific) dispenser. Following transfer of 23 nL compound or DMSO vehicle by a pin tool, the plates were incubated 24 hr at 37 C and 5% CO2. 5 ul One-Glo (Promega) was then added to each well and following 30 min incubation at room temperature, luciferase activity was quantified on a ViewLux CCD-based plate reader.
A general note: In qHTS, concentration-response curves come from the screen itself.
For the molecule `NC(=O)c1cnccn1`, the activation is -0.771% (inactive) and 0.812% (inactive).
As for `Cc1cc2c(C(C)C)c(O)c(O)c(C=O)c2c(O)c1-c1c(C)cc2c(C(C)C)c(O)c(O)c(C=O)c2c1O`, the activation is -3.15% (inactive).
For `O=C1CCC(N2C(=O)c3ccccc3C2=O)C(=O)N1` (stereo unspecified), the activation is -0.0215% (inactive).
With `CC(=O)Oc1ccccc1C(=O)O`, the activation was 0.977% (inactive) and -1.01% (inactive) and -0.15% (inactive).
As to `NC[C@H](O)c1ccc(O)c(O)c1`, the activation is 0.207% (inactive).
Then `Cc1c(C)c2c(c(C)c1O)CCC(C)(COc1ccc(CC3SC(=O)NC3=O)cc1)O2` (stereo unspecified), with 5.68% (inactive).
Consider `Cn1cnc([N+](=O)[O-])c1Sc1ncnc2nc[nH]c12`, for which the activation is -4.71% (inactive) and -5.39% (inactive).
For `O=NN(CCCl)C(=O)NCCCl`, the activation is 0.58% (inactive).
As to `Cc1ccccc1C(OCCN(C)C)c1ccccc1` (stereo unspecified), the activation was 0.382% (inactive).
Then `CC(C)(Sc1ccc(CCN(CCCCC2CCCCC2)C(=O)NC2CCCCC2)cc1)C(=O)O`, with 0.388% (inactive); and `NC(N)=NC(=O)c1nc(Cl)c(N)nc1N`, with 6.31% (inactive).
Then `O=c1[nH]cnc2[nH]ncc12`, with -0.722% (inactive); and `Cc1[nH]c(=O)c(C#N)cc1-c1ccncc1`, with 0.896% (inactive); and `NS(=O)(=O)c1cc2c(cc1Cl)NC=NS2(=O)=O`, with -1.42% (inactive).
For `CNC[C@H](O)c1cccc(O)c1`, the activation was -0.659% (inactive).
Then `C[C@]12CCC(=O)C=C1CC[C@@H]1[C@@H]2[C@@H](O)C[C@@]2(C)[C@H]1CC[C@]2(O)C(=O)CO`, with -1.47% (inactive).

For the origin of these results see PubChem BioAssay (NCATS).
